# From PubChem
# Shown are actives, neighbours in structure and some others; about 5.3% of the full set was active somewhere.
# PNC assembly inh: High Content Assay for Compounds that inhibit the Assembly of the Perinucleolar Compartment; AID 2417, 2010; PC3M PTB-GFP, PNC prevalence imaging, 16 h; hits give low values; activity change (PNC), negative = inhibition, % at 10 µM; 3.1% of 140,000 active;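 active = readout at or below -70, meaning at least 70% loss of cells showing the perinucleolar compartment, a nuclear body marking cancer cells; inconclusive = readout between -30 and a set limit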;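 also: plate controls were DMSO wells for no effect and camptothecin positive control wells for full effect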
#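 Compounds are pinned in duplicate onto adhered PC3M cells stably expressing GFP-tagged PTB and incubated 16 h at 37 C. Cells are then fixed, nuclei stained with Hoechst, and PNC-positive cells counted.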
# HPGD inh: qHTS Assay for Inhibitors of HPGD (15-Hydroxyprostaglandin Dehydrogenase); 4.3% of 150,000 active; 15-hydroxyprostaglandin dehydrogenase [NAD(+)] (Homo sapiens), P15428; purified HPGD, NADH fluorescence kinetic, PGE2 substrate; Potency, µM, for the others: at the top dose activity change, negative = inhibition, hits mostly inhibitors; AID 894, 2007; active = well fitted inhibition curve with a large enough effect, not every such curve was filed as active; inconclusive = small, poorly fitted or top-dose-only effect, or another doubt; inactive = no such curve, though single readings can be large or run the other way; also: potency is read from the fitted curve at half-maximal effect
# Target sequence (P15428 whole entry, looked up): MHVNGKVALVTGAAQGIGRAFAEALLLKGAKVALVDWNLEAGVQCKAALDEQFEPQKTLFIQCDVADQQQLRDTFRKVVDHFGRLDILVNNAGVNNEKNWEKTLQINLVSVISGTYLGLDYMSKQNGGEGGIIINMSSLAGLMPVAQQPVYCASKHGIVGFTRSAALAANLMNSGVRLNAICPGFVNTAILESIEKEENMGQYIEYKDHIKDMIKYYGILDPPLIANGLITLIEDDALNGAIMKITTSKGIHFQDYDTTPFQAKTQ
#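 20 nM HPGD preincubated 15 min at room temperature with compound in 50 mM Tris-HCl pH 8, 0.01% Tween 20. Started with 1 mM NAD+ and 30 uM prostaglandin E2; NADH fluorescence (360/450 nm) read 5 times over 30-s intervals, last minus first.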
# ALOX15B inhib: qHTS Assay for Inhibitors of 15-hLO-2 (15-human lipoxygenase 2). Polyunsaturated fatty acid lipoxygenase ALOX15B (Homo sapiens), O15296. purified 15hLO-2, xylenol orange hydroperoxide absorbance. Potency, µM (doses to about 57.1 µM), for the others: at the highest dose activity change, negative = inhibition, hits mostly inhibitors. 0.56% of 110,000 active; also: potency is read from the fitted curve at half-maximal effect; nearly all actives have a fitted effect of over 60% in size
#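 Screening format was qHTS against 50 nM purified 15hLO-2 in Hepes pH 7.5 with detergent. Activity follows hydroperoxide formation from 45 uM arachidonic acid, measured as 573:405 nm absorbance ratio of the ferric-xylenol orange complex.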
# ALOX12 inhib: qHTS Assay for Inhibitors of 12-hLO (12-human lipoxygenase) | Polyunsaturated fatty acid lipoxygenase ALOX12 (Homo sapiens), P18054 | purified 12-hLO, xylenol orange hydroperoxide absorbance | Potency, µM (doses to about 57.1 µM), without a hit: at the highest dose activity change, negative = inhibition, hits mostly inhibitors | 0.12% of 150,000 active; also: potency is read from the fitted curve at half-maximal effect; nearly all actives have a fitted effect of over 55% in size
#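 Hydroperoxide output read as Fe(III)-xylenol orange absorbance, 573-to-405 nm ratio, after 30 min reaction with 40 uM arachidonic acid. Enzyme: 150 nM purified human 12hLO, 15 min compound preincubation; 25 mM Hepes pH 7.0, room temperature.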
# IMPase cell inh: qHTS Assay for Identifying the Cell-Membrane Permeable IMPase Inhibitors; Inositol monophosphatase 1 (Rattus norvegicus), P97697; CHO-M1 cells, IP1 accumulation, HTRF TR-FRET ratio; inhibition (IP1 accumulation), % at 46.1 µM; 120,000 tested, under 10 active; active = well fitted curve in the direction sought with a large enough effect in the signal ratio, not every such curve was filed as active; inconclusive = small, poorly fitted or top-dose-only effect, or a change in a side signal; inactive = no such curve, though single readings can be large or run the other way; the % refers to the signal ratio;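 also: cells stimulated with carbachol in lithium chloride buffer; plate controls were DMSO basal wells for no effect and reference inhibitor wells for full effect; higher means more IMPase inhibition seen as more IP1 and lower FRET ratio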
# Target sequence (P97697 whole entry, looked up): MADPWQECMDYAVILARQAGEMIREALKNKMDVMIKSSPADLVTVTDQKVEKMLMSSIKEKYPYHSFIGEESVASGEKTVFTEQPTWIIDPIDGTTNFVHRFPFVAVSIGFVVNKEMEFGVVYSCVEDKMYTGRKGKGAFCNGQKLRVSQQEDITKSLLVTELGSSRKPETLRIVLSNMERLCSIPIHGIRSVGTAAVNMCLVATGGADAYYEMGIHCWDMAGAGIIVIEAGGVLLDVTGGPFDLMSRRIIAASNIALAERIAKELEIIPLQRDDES
#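 CHO-M1, 2000 cells/well, cultured 16–30 h; cpd up to 46 uM; carbachol (50 uM solution, stimulation buffer w/ 50 mM LiCl, pH 7.4), 30 min 37C; IP-One TR-FRET, 10 min RT; Ex 320/Em 665, 620; Hill-fit AC50.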
# IMPase Li cell: qHTS Assay for Identifying the Cell-Membrane Permeable IMPase Inhibitors: Potentiation with Lithium | CHO-M1 cells, IP1 TR-FRET (IP-One), carbachol + lithium | Potency, µM (doses to about 59.4 µM), for inactives: top-dose activity, negative = IMPase inhibition, most hits filed as inhibitors | 0.35% of 210,000 active | AID 1457, 2008;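 also: IP1 builds up when IMPase is blocked and the TR-FRET signal falls; potency is read from the fitted curve at half-maximal effect; plate controls were basal vehicle for no effect and high inhibitor control for full effect; nearly all actives have a fitted effect of over 50% in size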
#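 CHO cells stably expressing M1 receptor (2000/well) were cultured 16–30 h, then exposed to compounds with a small lithium addition for 30 min at 37C. IP1 was measured by TR-FRET competition; AC50 from Hill fits.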
# * = called active by the depositor; ? = inconclusive; / = no result given; ! = not confirmed by another sample; [ ] = remark or other dose. Unless noted, calls follow the shape of the dose curve; as a rule, active = well fitted curve in the direction sought with a large enough effect; inconclusive = small, poorly fitted or top-dose-only effect, or another doubt; inactive = no such curve, though single readings can be large; an effect the other way counts as inactive or inconclusive. Unless noted, % is scaled to controls: 0 for no effect and ±100 for the full control effect.
SMILES,PNC assembly inh,HPGD inh,ALOX15B inhib,ALOX12 inhib,IMPase cell inh,IMPase Li cell
CCC(O)CNC(=O)NC(=C(Cl)Cl)c1ccc(C)c(F)c1 (stereo not drawn),-2,-14%,/,1%,-3,5%
Cc1nn2c(-c3cccc(NC(=O)c4ccccc4)c3)nnc2c2ccccc12,/,/,/,/,-4,/
CN(C)/C=C/C(=O)Oc1ccc(Cl)cc1Cl,/,/,/,/,/,2%
Cc1ccc2oc(-c3ccc(NC(=O)c4oc5ccc(Cl)cc5c4C)cc3)nc2c1,/,/,/,/,-3,/
COc1ccc(S(=O)(=O)N2CCOCC2)cc1NC(=O)COC(=O)C1COc2ccccc2O1 (stereo not drawn),-92*,-4%,/,1%,/,1%
O=C(Nc1nc2ccc(S(=O)(=O)N3CCCCC3)cc2s1)C1CCCO1 (stereo not drawn),15,-6%,-7%,-4%,1,17%[38.3 µM]
Cc1ccc(NC(=O)Cn2cnc3c(oc4nc5c(cc43)COC(C)(C)C5)c2=O)cc1,-84*,-4%,/,1%,/,-4%
COc1ccc(Br)cc1CN(C)CC(=O)Nc1c(Cl)cccc1Cl,?,16µM*,/,-3%,6,24%
C/C(=C\C1CCCCC1)C(NC(=O)c1ccc(C(F)(F)F)cc1)c1ccc(-c2ccccc2)cc1 (stereo not drawn),/,-14%,10%,-1%,/,-8%
Cc1ccn2c(Nc3ccc4c(c3)OCCO4)c(-c3ccccc3O)nc2c1,/,/,/,/,0,/
CCCCNC(=S)Nc1ccc2nc3n(c(=O)c2c1)CCCCC3,4,14µM*,/,-2%,/,-1%
Cc1scc(-c2n[nH]c(=S)n2C(C)c2ccccc2)c1C (stereo not drawn),-14,25µM*,/,-13%,/,14%
COc1ccc(C(=O)Nc2nc3c(s2)CCCC3)cc1S(=O)(=O)N1CCCc2ccccc21,-123*,?,/,-7%,/,4%
O=C(O)c1cccc(N2C(=O)c3cccc(Oc4ccc(Cl)cc4)c3C2=O)c1,16,25µM*,/,-1%,/,1%
O=C1CC(C(=O)N2CCOCC2)C2(CCCC2)O1 (stereo not drawn),?,3%,8%,-3%,-5,5%
CO[C@H]1C=CO[C@]2(C)Oc3c(C)c(O)c4c(O)c(c5c(c4c3C2=O)NC2(CCN(CC(C)C)CC2)N=5)=NC(=O)C(C)=CC=C[C@@H](C)[C@@H](O)[C@@H](C)[C@@H](O)[C@@H](C)[C@@H](OC(C)=O)[C@@H]1C,/,-3%,24%[25.6 µM],3%[25.6 µM],1[20.6 µM],-1%
CCCCC(Sc1nc(N)c(NC(=O)c2ccc(OC)cc2)c(=O)[nH]1)C(=O)O (stereo not drawn),/,/,/,/,/,-6%
CCOC(=O)c1cnc(SC)nc1Sc1ccccc1,-29,-19%,2%,1%,17,32%[38.3 µM]
Cc1ccccc1N/N=C1\CCCNC1=O,5,22µM*,?,?,-4,3%[38.3 µM]
COC(=O)c1sccc1NC(=O)c1cc(-c2ccc(C)cc2)nc2ccccc12,47,-15%,-13%,-11%,0,-19%[38.3 µM]
Oc1ccc2ccccc2c1C=Nc1ccc(N2CCOCC2)cc1,-23,20µM*,?,?,6,58%[38.3 µM]
COc1ccc(N2C(=O)C(Cl)=C(Nc3ccc(OC)cc3OC)C2=O)cc1,/,/,/,/,/,3%
S=C(NCC1CCCO1)Nc1ccccc1Cl (stereo not drawn),-17,13µM*,/,-4%,/,1%
CC(=O)Oc1ccc2c(c1)CCC1C2CC[C@@]2(C)C1CC(OC(C)=O)C2OC(C)=O (stereo partly drawn),/,-13%,2%,-4%,/,-2%
Cc1ccc(/C=N/OC(=O)c2nn(C)cc2Cl)cc1,/,/,/,/,/,-11%
SMILES,PNC assembly inh,HPGD inh,ALOX15B inhib,ALOX12 inhib,IMPase cell inh,IMPase Li cell
CC(=O)c1c(N2CCN(C)CC2)[nH]c(-c2ccccc2)nc1=S,-8,-10%,?,-7%,0,-9%[38.3 µM]
COc1ncc2nc(-c3ccccc3)c(=O)n(C[C@H]3CCCO3)c2n1,/,?,8%,-2%,/,-6%
COc1ccc(-c2cc(CNS(=O)(=O)c3ccccc3)on2)cc1,/,/,/,/,/,-8%
O=C(CN(C1CCCCC1)S(=O)(=O)c1ccc(Br)cc1)NCc1ccncc1,/,/,/,/,/,14%
CCOC(=O)c1sc(=S)n(-c2cc(OC)ccc2OC)c1N,23,3.5µM*,-13%,-1%,-14,20%[38.3 µM]
COCc1cc(SC2CCCCC2)nc(C)n1,/,/,/,/,/,-2%
COC(=O)c1c(NC(=O)Cc2cccs2)sc(C(=O)N2CCCCC2)c1C,10,16µM*,/,3%,-17,-7%
O=C(/C=C/c1ccc(O)c(O)c1)OCCc1ccccc1,/,?,10µM*,?,/,20%
COC(=O)CSc1nc(C)c(C)c(C)c1C(N)=O,/,/,/,/,/,-1%
Cc1c(NC(=O)C(C)OC(=O)c2sc3ccccc3c2Cl)c(=O)n(-c2ccccc2)n1C (stereo not drawn),-116*,-9%,/,-2%,/,-28%
COc1ccccc1N(CC(=O)Nc1cccnc1)S(C)(=O)=O,-7,-6%,4%,1%,1,13%[38.3 µM]
Cc1cc(NCCN(C)C)n2nc(-c3cccs3)cc2n1,-89*,?,39%,2%,-3,19%[38.3 µM]
Cc1ccc(/C=C2\C(=O)ON=C2c2ccccc2)o1,/,/,/,/,/,-3%
COc1ccc2c(c1)C(=O)[C@@H](OC(=O)Nc1ccc(C)c(Br)c1)[C@H](c1ccc(OC)c(Br)c1)O2,/,-12%,/,/,/,5%
COc1c(C=O)c(O)cc2c1C(=O)c1ccccc1C2=O,/,/,/,/,/,-14%
Cc1ccc(C(=O)C(C)OC(=O)c2n[nH]c(=O)c3ccccc23)cc1 (stereo not drawn),-8,14µM*,0%,-6%,-3,5%[38.3 µM]
Nc1nc(N)c2nc(-c3ccccc3)c(N)nc2n1,26,?,15%,?,-29,13µM*!
CC(C)NS(=O)(=O)c1ccc(NC(=S)NC(=O)c2ccc(-c3ccccc3)cc2)cc1,5,-16%,20µM*,?,-1,17%[38.3 µM]
CCOC(=O)C1CCCN(C(=O)c2ccc(C)cc2O)C1 (stereo not drawn),-22,14µM*,3%,18%,5,18%[38.3 µM]
CCOC(=O)c1sc(=S)n(-c2ccccc2Cl)c1SC,10,18µM*,?,-12%,4,23%[38.3 µM]
O=C(Nc1ccc2ccccc2c1)[C@@H]1C[C@H]1[C@@H](NP(=O)(c1ccccc1)c1ccccc1)c1ccccc1,-119*,?,22%,-5%,/,7%
COc1ccc(CN(C(=O)c2cc3ccccc3oc2=O)C2CCCC2)cc1,76,-1%,/,0%,19,9%
